# Bioassay records: PubChem, National Center for Advancing Translational Sciences (NCATS)
# CtBP-E1A inh – inhibitors of CtBP/E1A interaction | AlphaScreen GST-E1A/His-CtBP binding, 1536-well; hits give low values | activity change, % (concentration not given with the values) | 0.49% of 340,000 active | AID 651724; in the data active = activity change below about -65%; inconclusive = mostly about -30% to -63%
#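 Protein mix (5X: 125 nM each GST-E1A, His-CtBP) was incubated with pinned compound 2 h at 37 deg C in dark, in 50 mM Tris pH 8.0 buffer with 300 mM NaCl. Glutathione donor and nickel acceptor beads followed; AlphaScreen signal read after 1 h.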
# Six1-Eya2 blk – blocks human Six1 binding to Eya2; Q15475+O00167; AlphaScreen GST-Six1/His-Eya2 binding, biochemical; hits give low values; activity change, % (no concentration beside the values); 0.56% of 360,000 active; in the data active = activity change below about -65%; inconclusive = mostly about -30% to -63%
# Target sequence (O00167 whole entry, looked up): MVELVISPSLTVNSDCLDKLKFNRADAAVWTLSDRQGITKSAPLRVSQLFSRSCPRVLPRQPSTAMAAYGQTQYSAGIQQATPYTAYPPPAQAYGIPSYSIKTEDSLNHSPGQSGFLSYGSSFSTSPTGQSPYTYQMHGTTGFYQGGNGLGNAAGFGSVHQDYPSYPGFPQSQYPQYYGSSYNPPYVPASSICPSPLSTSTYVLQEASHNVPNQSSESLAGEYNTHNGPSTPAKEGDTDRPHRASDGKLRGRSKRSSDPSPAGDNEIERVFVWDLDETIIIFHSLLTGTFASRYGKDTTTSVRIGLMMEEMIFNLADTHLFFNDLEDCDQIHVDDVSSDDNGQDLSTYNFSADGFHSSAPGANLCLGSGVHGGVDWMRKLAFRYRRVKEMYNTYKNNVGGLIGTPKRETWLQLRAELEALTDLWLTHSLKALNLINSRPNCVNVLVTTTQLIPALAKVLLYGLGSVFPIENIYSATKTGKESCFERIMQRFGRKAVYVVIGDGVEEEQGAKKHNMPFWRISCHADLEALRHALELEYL
# Target sequence (Q15475 whole entry, looked up): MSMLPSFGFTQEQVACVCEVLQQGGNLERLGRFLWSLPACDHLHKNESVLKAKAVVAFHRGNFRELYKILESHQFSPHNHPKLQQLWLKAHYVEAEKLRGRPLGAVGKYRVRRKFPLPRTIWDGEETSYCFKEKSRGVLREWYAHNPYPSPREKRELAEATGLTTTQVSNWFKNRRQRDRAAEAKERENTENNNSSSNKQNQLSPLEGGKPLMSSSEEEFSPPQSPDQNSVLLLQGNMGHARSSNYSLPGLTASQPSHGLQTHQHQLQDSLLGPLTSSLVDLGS
#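 Homogeneous AlphaScreen proximity assay pairing GST-Six1 with His-tagged Eya2 (added as 5X mix: 250 nM and 500 nM) in 50 mM Tris pH 8.0, 300 mM NaCl, 1 mM TCEP. Glutathione donor and nickel acceptor beads; 1 h, 37 °C, dark.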
# L3MBTL1 inh – L3MBTL1 (human) inhibition; AlphaScreen L3MBTL1–H3K9me1 peptide binding; Potency, µM (series often up to 57.1 µM), without a hit: at the top dose activity, negative = inhibition, actives largely listed as inhibitors; 0.66% of 230,000 active; AID 485360; note: potency is the fitted concentration of half-maximal effect; nearly all actives have a fitted effect of over 60% in size
#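 First, the protein-peptide complex forms for 30 min at room temperature (L3MBTL1 50 nM, biotinylated H3K9me1 peptide 75 nM). Next, compounds are pin-transferred and incubated 30 min. Finally, AlphaScreen beads are added and read after 30 min.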
# B2AR arrestin – agonists driving beta-arrestin recruitment to human beta2-adrenergic receptor; P07550; beta-arrestin recruitment to beta2AR, cell-based reporter; Potency, µM (series often up to 46.1 µM), for the others: at the highest dose activation, hits mostly activators; 0.02% of 330,000 active; AID 492947;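 note: potency is the fitted concentration of half-maximal effect; 0% = DMSO controls and full agonism = EC100 isoproterenol or metaproterenol; nearly all actives have a fitted effect of over 65% in size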
# Eya2 phos inh – inhibitors of human Eya2 phosphatase activity | O00167 | recombinant Eya2, OMFP fluorescence dephosphorylation (OMFP is methylfluorescein phosphate) | Potency, µM (doses to about 76.9 µM), without a hit: top-dose activity, negative = inhibition, actives largely listed as inhibitors | 0.006% of 330,000 active; note: potency is the fitted concentration of half-maximal effect
#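 Eya2 protein (added as 0.2 uM solution) was preincubated with compound for 10 min at ambient temperature in 50 mM HEPES pH 7.5, 50 mM NaCl, 5 uM MgCl2, 0.05% BSA, 1 mM DTT. OMFP (added at 50 uM) then reacted 10 min; fluorescence read at 485/525 nm.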
# An asterisk follows results filed as active; ? = inconclusive; nt = not tested or not shown; [ ] = another dose, or the depositor's remark. Shown are actives, neighbours in structure and some others; about 0.9% of the full set was active somewhere. Unless noted, calls come from the whole dose curve; as a rule, active = well fitted curve in the direction sought with a large enough effect; inconclusive = small, poorly fitted or top-dose-only effect, or another doubt; inactive = no such curve, though single readings can be large; an effect the other way counts as inactive or inconclusive. Unless noted, % is set by controls: 0 for no effect and ±100 for the full control effect.
SMILES,CtBP-E1A inh,Six1-Eya2 blk,L3MBTL1 inh,B2AR arrestin,Eya2 phos inh
O=C(N/N=C/c1ccccc1O)C(=O)N1CCCCCC1,-88*,-79*,nt,0%,-6%
COc1ccc(N2CCN(Cc3cc4c(cc3O)CCC4)CC2)cc1,-65*,?,nt,0%,14%
CCOc1ccc(C(=O)N/N=C/c2cc([N+](=O)[O-])cs2)cc1,-19,-24,nt,0%,-12%
CCn1c(SCc2nc3sc(C(=O)O)c(C)c3c(=O)[nH]2)nc2ccccc21,-8,-68*,nt,0%,-13%
CCCCn1c(N)c(N(CC(C)C)C(=O)C2CCN(c3ncnc4sc(C)c(C)c34)CC2)c(=O)[nH]c1=O,13,-4,-1%,0%,-25%
Cc1ccc(C=Nc2ccccc2C(N)=O)o1,22,24,33%,-1%,4%
COc1ccc(N2C(=O)CC(N(CCc3ccccc3)C(=O)c3ccccc3)C2=O)cc1 (stereo unspecified),-70*,1,-8%,3%,-6%
COc1ccc(CNCCC(c2ccc(OC(C)C)cc2)c2ccccc2OC)cc1 (stereo unspecified),-12,-26,nt,0%,-8%
Oc1ccc(-c2csc(Nc3ccccn3)n2)cc1O,nt,-24,?,0%,0%
O=C(Oc1cccc2cccnc12)c1ccco1,?,?,-9%,0%,-4%
COc1cc([N+](=O)[O-])cc(/C=N\NC(=O)C2COc3ccccc3O2)c1O (stereo unspecified),nt,-89*,?,-1%,5%
O=C(NN=Cc1ccccc1O)C(O)c1ccccc1 (stereo unspecified),-68*,?,nt,nt,nt
Nc1cc2nsnc2cc1Br,?,-2,16µM*,-1%,-5%
CCCC(=O)NC(c1ccc(OC)cc1)c1ccc2cccnc2c1O (stereo unspecified),-88*,-90*,?,?,1%
Cc1c(NC(=S)N/N=C/C=C/c2ccc([N+](=O)[O-])cc2)c(=O)n(-c2ccccc2)n1C,31,13,-4%,0%,-2%
c1ccc(N=Nc2ccc3cccccc2-3)cc1,-90*,-98*,nt,nt,nt
c1ccc(-c2nc3cc4ccccc4cc3[nH]2)nc1,-11,-23,-10%,0%,2%
O=C(NC(=S)NNC(=O)c1ccccc1O)c1ccc(F)cc1,-94*,-91*,-30%,-1%,8%
COc1ccc(S(=O)(=O)n2oc(=O)cc2-c2ccccc2)cc1,-73*,-90*,nt,0%,14%
C/C(=N\NC(=O)c1ccccc1-n1cccc1)c1ccccn1,?,-92*,nt,nt,nt
O=C(/C=C/c1ccc(F)cc1)NC(=S)NNC(=O)c1cnccn1,-81*,-90*,nt,0%,4%
Cc1ccc(C(=O)NN2C(=O)/C(=C/c3cccn3C)SC2=S)cc1,?,-69*,?,0%,-1%
COc1ccc(NC2=NC3(CCCCC3)N=C(N)N2)cc1,-3,-13,10%,0%,1%
CCOC(=O)C1=C(C)N(CCCC(=O)O)C(=O)NC1c1cccs1 (stereo unspecified),6,1,nt,nt,nt
O=C(Cn1cnc2c(NCc3ccccc3)ncnc21)NCc1nc2ccccc2[nH]1,1,3,11%,0%,6%
SMILES,CtBP-E1A inh,Six1-Eya2 blk,L3MBTL1 inh,B2AR arrestin,Eya2 phos inh
COc1ccc(N=Nc2cnc(C)nc2-c2ccccc2)cc1,-29,?,-16%,0%,4%
O=C(Cc1cccs1)Nc1ccc(S(=O)(=O)N2CCCCC2)cc1,1,-9,22µM*,8%,-8%
c1ccc(-c2nn[nH]n2)nc1,-72*,-87*,nt,0%,-26%
O=C(N/N=C/c1ccccn1)c1ccc(Cl)cc1,?,?,nt,4%,-7%
Cc1cc(NC2CCCCC2)nc(-n2nc(C)cc2C)n1,nt,nt,nt,nt,2%
Nc1nc2c(s1)CCc1c-2cnn1-c1ccccc1,nt,-17,32µM*,4%,1%
Cn1c2cc(B(O)O)sc2c2cnn(Cc3ccc(F)cc3F)c(=O)c21,nt,nt,-1%,0%,15%
CC1CCc2c(sc3ncnc(SCC(=O)Nc4ccc(C(=O)O)cc4)c23)C1 (stereo unspecified),-6,0,nt,0%,-8%
COc1ccc(N=C2S/C(=C\c3ccc(OCC(=O)O)cc3)C(=O)N2CCc2c[nH]c3ccccc23)cc1,-20,-80*,-82%,0%,-15%
O=C(Nc1nc(-c2ccc(S(=O)(=O)N3CCCC3)cc2)cs1)c1cccs1,-75*,-73*,32%[11.4 µM],0%,-31%
O=c1[nH]c2ccccc2nc1-c1ccccc1,-4,21,-1%,0%,10%
O=C(NNC(=O)c1ccc(O)cc1O)c1ccc(-c2ccccc2)cc1,nt,0,-6%,0%,-4%
COc1ccccc1Cc1c(C2CCCCC2)nc2ccc(Br)cn12,-2,-2,nt,nt,nt
O=c1nc2s/c(=C\c3ccco3)c(=O)n2nc1Cc1ccc(F)cc1,-80*,-81*,nt,0%,7%
Cc1ccc(NC(=O)CSCC(=O)OC(C)C(=O)Nc2ccccc2C)cc1 (stereo unspecified),-5,1,7%,0%,14%
O=[N+]([O-])c1ccc(N/N=C/c2c[nH]c3ccccc23)cc1,-16,-26,-13%,0%,1%
CC(=O)c1ccc(NC(=O)C(C)OC(=O)c2ccc(Br)o2)cc1 (stereo unspecified),10,-1,-2%,0%,-2%
N#Cc1ccc(CSc2ccc(S(=O)(=O)N3CCCCCC3)cn2)cc1,16,14,21%,0%,-23%
CCOC(=O)CSc1cccc2cccnc12,-92*,-89*,-29%,?,2%
S=c1[nH]nc(-c2n[nH]c3c2CCC3)n1/N=C/C=C/c1ccco1,nt,-1,28µM*,-1%,20%
O=C(O)c1ccc(COc2ccc3ccccc3c2)o1,nt,7,2%,0%,14%
COc1ccc(C(=O)N/N=C/c2cc(Br)ccc2O)cc1OC,-91*,-68*,-15%,0%,?
COc1cc(N2CCCC2)c(OC)cc1/C=C(/C#N)c1ccc(F)cc1,?,-78*,?,-1%,-4%
Cc1nnc(SC(C)C(=O)Nc2ccc(Cl)cc2Cl)[nH]c1=O (stereo unspecified),-16,1,4%,0%,-1%
Cc1ccc(-c2cc(C(=O)NCCN3CCOCC3)c3ccccc3n2)o1,1,-2,nt,0%,2%
